# From PubChem BioAssay AID1030 (National Center for Advancing Translational Sciences (NCATS), 2008)
# The whole screen tested about 220,000 compounds, of which about 16,000 (7.3%) were called active. Entries that show only a call come without a potency. Not shown: some 25% with an inconclusive outcome. Calls come from the whole dose curve; as a rule, active = well fitted inhibition curve with a large enough effect (not every such curve was filed as active); inconclusive = small, poorly fitted or top-dose-only effect, or another doubt; inactive = no such curve, though single readings can be large or run the other way. The full list was thinned out, with actives kept by preference.
# Target: Aldehyde dehydrogenase 1A1 (Homo sapiens) (UniProt P00352)
# Sequence (P00352 whole entry, looked up): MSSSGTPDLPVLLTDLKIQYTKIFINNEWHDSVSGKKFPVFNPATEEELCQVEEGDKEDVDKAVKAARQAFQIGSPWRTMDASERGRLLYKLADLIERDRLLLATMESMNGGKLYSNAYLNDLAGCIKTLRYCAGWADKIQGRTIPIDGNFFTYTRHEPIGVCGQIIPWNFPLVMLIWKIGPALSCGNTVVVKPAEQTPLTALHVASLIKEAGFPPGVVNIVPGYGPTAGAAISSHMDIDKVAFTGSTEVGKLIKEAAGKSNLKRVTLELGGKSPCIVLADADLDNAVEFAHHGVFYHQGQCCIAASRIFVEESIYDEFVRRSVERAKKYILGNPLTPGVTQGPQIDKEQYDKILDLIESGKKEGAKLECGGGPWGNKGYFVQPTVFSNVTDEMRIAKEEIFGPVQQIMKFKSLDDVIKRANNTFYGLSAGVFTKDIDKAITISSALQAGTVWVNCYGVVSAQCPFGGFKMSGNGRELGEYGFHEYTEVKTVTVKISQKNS
# Experiment: qHTS Assay for Inhibitors of Aldehyde Dehydrogenase 1 (ALDH1A1)
# Settings: Purified ALDH1A1, NADH fluorescence, propionaldehyde substrate; series mostly up to 75.3 µM
# Potency is the fitted concentration of half-maximal effect.
row,Compound,Potency
1,COc1cc(C(=O)NCc2ccc3c(c2)cc(C)n3C)cc(OC)c1OC,inactive
2,Cc1ccc(Cl)cc1NC(=O)COC(=O)CC(C)(C)C,8.91 µM (active)
3,O=C(COc1ccc(Cl)cc1[N+](=O)[O-])N1CCCCC1,inactive
4,CCOc1ccc(NC(=O)NNC(=O)c2ccc(Cl)cc2Cl)cc1,inactive
5,CCOC(=O)/C(C#N)=C/c1ccc(OCC(=O)Nc2ccccc2)c(OC)c1,inactive
6,O=C(c1ccccc1)c1ccc2nc(N3CCCCC3)c3nncn3c2c1,12.6 µM (active)
7,COCCNC(=S)N(Cc1cccnc1)Cc1ccc(OC)c(OC)c1,inactive
8,O=C(COc1cccc2ccccc12)Nc1cc(S(=O)(=O)N2CCOCC2)ccc1N1CCOCC1,inactive
9,COc1cccc(NC(=O)c2nn(C34CC5CC(CC(C5)C3)C4)cc2[N+](=O)[O-])c1,0.224 µM (active)
10,COc1ccc(C2c3[nH]c4ccccc4c3CCN2CCCn2cccn2)cc1C (stereo not drawn),inactive
11,CSc1nc2ccc(NC(=O)c3c(F)cccc3F)cc2s1,inactive
12,CCOC(=O)CSc1nc2c(c(=O)n(C)c(=O)n2C)n1Cc1ccccc1F,39.8 µM (active)
13,COc1c(C)cc(C(=O)C2CCCN(S(=O)(=O)c3c(C)noc3C)C2)cc1C (stereo not drawn),inactive
14,O=C(/C=C/c1ccc(F)cc1)NCCNC(=O)/C=C/c1ccc(F)cc1,inactive
15,COc1cccc(OC)c1C(=O)Nc1ccc(Cc2ccncc2)cc1,inactive
16,COc1ccccc1OCc1ccc(C(=O)N2CCN(C)CC2)o1,inactive
17,Cc1cc(C)n(-c2nc(C(F)(F)F)nc3ccccc23)n1,inactive
18,O=C(CCC1CCCN(Cc2ccc(O)c(Cl)c2)C1)NCc1ccccc1F (stereo not drawn),inactive
19,O=C(NCc1ccccc1Cl)c1csc2c1CCCCC2,inactive
20,CC1CCN(C(=S)c2ccc(-c3ccc(Cl)cc3Cl)o2)CC1,28.2 µM (active)
21,CCCSc1nc2c(c(=O)n(C)c(=O)n2C)n1Cc1ccc(C)cc1,25.1 µM (active)
22,CC(=O)N1CCc2cc(S(=O)(=O)Nc3ccccc3N3CCN(C)CC3)ccc21,inactive
23,Cc1nc(N)[nH]c(=O)c1Oc1cccc(C(F)(F)F)c1,inactive

row,Compound,Potency
1,COc1cc2[nH]c(=S)n(Cc3ccc(F)cc3)c(=O)c2cc1OC,inactive
2,COc1ccc(CN(C)C(C)C(=O)NC2CCCc3ccccc32)cc1 (stereo not drawn),inactive
3,CSc1sc(C(=O)NNC(=O)c2ccc(Cl)cc2)c2c1C=CCC2,inactive
4,CN(C)/C=C1/C(=O)Nc2ccccc21,inactive
5,CC1Cc2ccccc2N1C(=O)CSc1nnc(-c2ccc(S(=O)(=O)N3CCCCC3)cc2)o1 (stereo not drawn),inactive
6,COC(=O)C(NS(=O)(=O)c1ccc(F)cc1)c1ccccc1 (stereo not drawn),inactive
7,Cc1ccc(Cl)c(NC(=O)CN(C)CC(=O)Nc2ccc(F)c(F)c2F)c1Cl,inactive
8,Cn1nnnc1SCC(=O)NNC(=O)c1ccc(Br)cc1,inactive
9,CCOC(=O)C1(Cc2cccc(OC)c2)CCN(C(C)CC(C)(C)O)CC1 (stereo not drawn),3.55 µM (active)
10,COc1cc(OC)cc(C(=O)OCC(=O)Nc2ccc(F)cc2F)c1,inactive
11,O=C(Nc1ccc2c(c1)OCO2)c1ccc(N2C(=O)c3ccccc3C2=O)cc1,inactive
12,NC(=O)c1ccc(CN2CCC(Cc3ccccc3)CC2)cc1,inactive
13,CCOC(=O)c1sc(NC(=O)CSc2nc(C)cc(C(F)(F)F)n2)c(C#N)c1C,2.24 µM (active)
14,O=C(Nc1ccc(N2CCOCC2)cc1)c1ccc2c(c1)OCO2,inactive
15,COc1ccc(S(=O)(=O)N2CCN(C(=O)c3cc(C)oc3C)CC2)cc1,inactive
16,O=C(Nc1nc(-c2ccc3c(c2)OCO3)cs1)c1ccncc1,inactive
17,O=C(NCCNc1ccc([N+](=O)[O-])cc1)c1cccc2c(Br)cccc12,inactive
18,CNc1ccc(SC#N)cc1,8.91 µM (active)
19,CCNC(=O)c1ccc(OCC(=O)Nc2ccc(F)cc2)c(OC)c1,inactive
20,CC(=O)C1C(c2ccc(Cl)cc2)NC(=O)NC1(O)C(F)(F)F (stereo not drawn),inactive
21,CC(C)Nc1ncnc2c1nnn2Cc1ccccc1,12.6 µM (active)
22,C=C(C)CNC(=S)Nc1ccc(S(=O)(=O)Nc2cnc3ccccc3n2)cc1,inactive
23,O=c1c2ccccc2nnn1CSc1nnnn1-c1ccccc1,inactive

row,Compound,Potency
1,COCCNc1nc2nonc2nc1N(C)Cc1ccc(C)cc1,inactive
2,N#C/C(=C\c1ccc(O)c(O)c1)C(=O)NCc1ccccc1,inactive
3,COC(=O)c1cc(Cl)c(NC(=O)c2ccco2)cc1OC,inactive
4,O=C(Nc1ccncc1)c1cc2ccccc2o1,inactive
5,S=C(Nc1cccc(Br)c1)N1CCn2cccc2C1c1cccnc1 (stereo not drawn),inactive
6,C/[N+]([O-])=C\c1ccc([N+](=O)[O-])o1,inactive
7,S=c1ccc2ccccc2[nH]1,25.1 µM (active)
8,Cc1cc(O)ccc1NC1=CC(=O)CC(C)(C)C1,inactive
9,CCc1cc2c(SCC(=O)Nc3ncc(Cl)c(C)c3Cl)ncnc2s1,inactive
10,Cc1cc(NC(=O)COn2nnc3ccccc32)no1,inactive
11,O=[N+]([O-])c1ccc2c(c1)C(N1CCOCC1)/C(=C/C1(O)CCCCC1)O2 (stereo not drawn),10 µM (active)
12,O=C1CCCC2=C1C(c1cccs1)CC(=O)N2c1ccc(F)cc1 (stereo not drawn),inactive
13,O=C(NCc1ccco1)c1nn2cccnc2c1Cl,inactive
14,Cc1ccccc1CN1C[C@@H]2C[C@@H](c3cn(C)nc3-c3ccccc3)N3CCC[C@@]23C1=O,1.58 µM (active)
15,Cc1cc(NC(=O)CSc2nnc(Nc3ccccc3F)s2)no1,inactive
16,Cn1cnnc1SCC(=O)NNC(=O)COc1ccc(Br)cc1,inactive
17,O=C(CCCCn1c(=O)[nH]c2ccccc2c1=O)NCc1ccc2c(c1)OCO2,inactive
18,O=C(NNS(=O)(=O)c1ccccc1C(F)(F)F)c1cc2ncc(C(F)(F)F)cc2s1,inactive
19,CCn1c2ccccc2c2cc(NC(=S)N3CCOCC3)ccc21,inactive
20,C=CCN(C(=O)c1cc(C)cc(C)c1)C1(C(=O)Nc2ccccc2)CCN(C(C)C)CC1,inactive
21,CS(=O)(=O)c1ccc2nnn(OCC(=O)Nc3cccc(C#N)c3)c2c1,10 µM (active)
22,CC(=O)c1nc(N2C(=O)C3CC=C(C)CC3C2=O)sc1C (stereo not drawn),2.51 µM (active)
